Results filed as inconclusive are left out. Where a call stands in place of a potency, no number is given. Calls of active or inactive are those of the source. Calls follow the shape of the dose curve; as a rule, active = well fitted inhibition curve with a large enough effect; inconclusive = small, poorly fitted or top-dose-only effect; inactive = flat fitted curve, though single readings scatter.
Experiments:
Test in all cases: qHTS profiling for inhibitors of Plasmodium falciparum proliferation (AID 504749); also: nearly all actives have a fitted effect of over 60% in size
Details in all cases: P. falciparum in erythrocytes, SYBR Green DNA, 72 h; series mostly up to 28.7 µM
[1] = system: CP238
In short: (§1)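 Fluorescence of SYBR Green-bound parasite DNA, read at 485/535 nm, served as the growth measure. Infected erythrocytes were cultured with compound 72 h; artemisinin (0.29 uM) and DMSO wells defined the normalization range.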

[2] = system: CP247
In short: as §1

[3] = system: CP250
In short: as §1

[4] = system: CP252
In short: as §1

[5] = system: CP256
In short: as §1

[6] = system: CP260
In short: as §1

[7] = system: CP262
In short: as §1

[8] = system: CP265
In short: as §1

[9] = system: CP266
In short: as §1

[10] = system: CP268
In short: as §1
Potency is read from the fitted curve at half-maximal effect.

SMILES	Potency [1]	outcome [2]	Potency [3]	Potency [4]	outcome [5]	Potency [6]	outcome [7]	Potency [8]	Potency [9]	Potency [10]
CN1CCN2c3ncccc3Cc3ccccc3C2C1 (stereo not given)	inactive	inactive	inactive	inactive	inactive	inactive	inactive	inactive	inactive	inactive
N#CC(c1ccc(Cl)cc1)c1c(Cl)cc(-n2ncc(=O)[nH]c2=O)cc1Cl (stereo not given)	inactive	inactive	inactive	inactive	inactive	inactive	inactive	inactive	inactive	inactive
COc1c(C)c2c(c(O)c1CC=C(C)CCC(=O)OCCN1CCOCC1)C(=O)OC2	7.94 µM (active)	–	7.94 µM (active)	8.91 µM (active)	–	11.2 µM (active)	–	7.94 µM (active)	12 µM (active)	12 µM (active)
O=C(O)c1nc(=O)[nH]c(=O)[nH]1	inactive	inactive	inactive	inactive	inactive	inactive	inactive	inactive	inactive	inactive
Fc1ccc(C(c2ccc(F)cc2)N2CCN(CC=Cc3ccccc3)CC2)cc1	–	–	–	–	–	–	inactive	–	–	–
Cc1cc2nc3c(=O)[nH]c(=O)nc-3n(CC(O)C(O)C(O)CO)c2cc1C (stereo not given)	inactive	–	inactive	inactive	inactive	inactive	inactive	inactive	inactive	inactive
COc1cc2c(cc1OC)CC(=O)N(CCCN(C)C[C@H]1Cc3cc(OC)c(OC)cc31)CC2	inactive	inactive	inactive	inactive	inactive	inactive	inactive	inactive	inactive	inactive
C=C1c2cccc(O)c2C(O)=C2C(=O)[C@@]3(O)C(O)=C(C(N)=O)C(=O)[C@@H](N(C)C)[C@@H]3[C@@H](O)[C@H]12	inactive	inactive	inactive	inactive	inactive	–	inactive	inactive	inactive	inactive
O=C1C(CCC(O)c2ccc(F)cc2)C(c2ccc(O)cc2)N1c1ccc(F)cc1 (stereo not given)	inactive	inactive	inactive	inactive	inactive	inactive	inactive	inactive	inactive	inactive
CN1CC(=O)N2C(Cc3c([nH]c4ccccc34)[C@H]2c2ccc3c(c2)OCO3)C1=O (stereo not given in full)	inactive	inactive	inactive	inactive	inactive	–	inactive	inactive	inactive	inactive
NS(=O)(=O)c1cc(Cl)c(Cl)c(S(N)(=O)=O)c1	inactive	inactive	inactive	inactive	inactive	inactive	inactive	inactive	inactive	inactive
N#Cc1c(N(CC(=O)O)CC(=O)O)sc(C(=O)O)c1CC(=O)O	inactive	inactive	inactive	inactive	inactive	inactive	inactive	inactive	inactive	inactive
COc1ccnc(CS(=O)c2nc3ccc(OC(F)F)cc3[nH]2)c1OC (stereo not given)	inactive	inactive	inactive	inactive	inactive	inactive	inactive	inactive	inactive	inactive
CS(=O)(=O)c1ccc(C2=C(c3ccccc3)C(=O)OC2)cc1	inactive	inactive	inactive	inactive	inactive	inactive	inactive	inactive	inactive	inactive
CC(C)CN(C[C@@H](O)[C@H](Cc1ccccc1)NC(=O)O[C@H]1CO[C@H]2OCC[C@H]21)S(=O)(=O)c1ccc(N)cc1	inactive	inactive	inactive	inactive	inactive	inactive	inactive	inactive	inactive	inactive

Source: PubChem BioAssay (NCATS)
